Measured values reported in PubChem BioAssay (NCI).
Values joined by “and” are separate entries in the source; they are usually repeats but may differ in a detail not shown here. Equal values may be shown once. The panel holds about 83,000 compounds, 20% with a hit somewhere; the sample as a whole holds those more often.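 The endpoint reported here, percent growth, reads 100 for growth as untreated, 0 for no net growth and -100 for all cells dead.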 Active and inactive are the calls of the source. Rule for the calls: active = growth percent below 10; inactive = the rest.

What follows are compounds tested on MDA-MB-468 breast (assay: NCI-60 one-dose screen, 48 h (100 = growth as untreated, 0 = no growth, -100 = all killed)). Settings: 10 µM unless noted.

Structure (SMILES)	growth
NC1N=C(SCC(=O)N2CCN(c3cc4c(cc3F)c(=O)c(C(=O)O)cn4C3CC3)CC2)NC(=O)/C1=C/c1ccc(Cl)cc1 (stereo unspecified)	111% (inactive)
COC(=O)C1(C)CCC[C@]2(C)[C@H]3C[C@H]4C(C(C)C)=C[C@]3(CC[C@@H]12)[C@H]1[C@@H]4[C@@H](OC(=O)c2ccco2)CC[C@@H]1OC(=O)c1ccco1 (stereo partly specified)	102% (inactive)
Cc1cc(C(=O)c2ccccc2)cc(C)c1O	111% (inactive)
O=c1[nH]ccc2c(S(=O)(=O)N3CCCNCC3)cccc12	15.9% (inactive)
Nc1nc2c(c3ncccc13)C(c1cccc(Cl)c1)Cc1ncccc1-2 (stereo unspecified)	26.6% (inactive)
CC(=O)c1c[nH]c2ccc(-c3ccnc(Nc4ccc(NC(=O)c5cccc(F)c5)c(CN5CCOCC5)c4)n3)cc12	-32.9% (active)
COc1ccc(C2=NN3C(C2)c2cc(Br)ccc2OC3c2ccncc2)cc1 (stereo unspecified)	103% (inactive)
COc1ccc2c(c1)c(/C=N/Nc1ccnc3cc(Cl)ccc13)cn2C	-87.3% (active)
CC(=O)NC(C)(C)C(=O)N1CCC[C@H]1C(=O)NC(C)(C)C(=O)N[C@@H](C)C(=O)NC(C)(C)C(=O)N[C@@H](C)C(=O)N[C@@H](CCC(N)=O)C(=O)NC(C)(C)C(=O)N[C@H](C(=O)NC(C)(C)C(=O)NCC(=O)N[C@@H](CC(C)C)C(=O)NC(C)(C)C(=O)N1CCC[C@H]1C(=O)N[C@H](C(=O)NC(C)(C)C(=O)NC(C)(C)C(=O)N[C@@H](CCC(N)=O)C(=O)N[C@@H](CCC(N)=O)C(=O)N[C@H](CO)Cc1ccccc1)C(C)C)C(C)C	3.71% [4.25 µM] (active)
CN=c1ccc2nc3ccc(N)cc3sc-2c1	-5.28% (active)
C=CCCCCOc1ccccc1-c1cnc(OCCCCC=C)n1C	25.5% (inactive)
CCOC(=O)Nc1ccc(-c2nc(-c3cccc(OC)c3)c(-c3ccnc(Br)c3)[nH]2)cc1	25.9% (inactive)
Nc1ccccc1-c1n[nH]c(=O)[nH]c1=O	135% (inactive)
CC(=O)OC1CC2C(C)(C)OC3CC(=O)OCC32C2CCC3(C)C(=CCC3c3ccoc3)C12C (stereo unspecified)	39.1% (inactive)
C=CCN=C1NC(=O)/C(=C/c2cc(C(C)(C)C)c(O)c(C(C)(C)C)c2)S1	43.4% (inactive)
CCN(CC)CCNc1ncnc2c1cnn2-c1ccc(Cl)cc1	57.6% (inactive)
Nc1ccn(C2OC(CO)C(O)C2O)c(=O)n1 (stereo unspecified)	76% (inactive) and 106% (inactive) and 118% (inactive)
C=C1C(=O)O[C@H]2[C@H]1CC/C(Cn1cc(-c3cccc(Cl)c3)nn1)=C\CC[C@@]1(C)O[C@@H]21	-66.1% (active)
O=C1c2c(O)ccc(O)c2C(=O)c2c(NCCNCCO)ccc(NCCNCCO)c21	-77.2% (active)
COc1ccc(CCN2C(=O)CSC2=S)cc1	12.9% (inactive)
COc1cc(OC)c2sc(-c3ccc(-n4cncc4-c4ccc(N)cc4)cc3)nc2c1	67.3% (inactive)
CCN(CCCNc1cc2c(c(N)c1S(=O)(=O)O)C(=O)c1ccccc1C2=O)c1ccccc1	89% (inactive)
CC(=O)CS(C)(=O)=O	109% (inactive)
CCC(c1ccc(OC)cc1)C(CC)c1ccc(O)c(CN2CCCCC2)c1 (stereo unspecified)	22.9% (inactive)
NS(=O)(=O)c1ccc(-n2cc(CC=O)nn2)cc1	102% (inactive)
Cc1ccc(-c2nc(C(Cl)Cl)n3nc(-c4ccccc4)cc3n2)cc1	-21.1% (active)
